In PubChem BioAssay AID1159580 (chemical genetic matrix, 2015):
“And” between values parts separate entries of the source, which are not always exact repeats. Equal entries are not always repeated. Screen size: about 5,500 compounds; about 2,000 (36%) were called active. About 18% were inconclusive and are not listed. No stated cut-off is given here; in the data, active means normalized growth mostly below about 0.91 (no sharp cut-off); inconclusive means no clear call, values can overlap the other calls; inactive means mostly above about 0.92. Some of the results follow.

Test: chemical genetic growth profiling, strain panel (AID 1159580);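 further: tested at 20 µM; growth read once vehicle control cultures reached saturation at 30 °C; 1 = growth at the plate median or of vehicle wells; lower values mean less growth of the strain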
Details: S. cerevisiae deletion strains, growth OD

Measured: normalized growth

CC1(C)S[C@@H]2[C@H](NC(=O)COc3ccccc3)C(=O)N2[C@H]1C(=O)O
inactive: locus YAL013W, strain DEP1, hits give low values 1 | locus YAL021C, strain ccr4, hits give low values 1.01 | locus YAL026C, strain drs2, hits give low values 1 | locus YAL030W, strain snc1, hits give low values 0.989 | locus YBL061C, strain skt5, hits give low values 0.985 | locus YBR009C, strain hhf1, hits give low values 1.01 | locus YBR021W, strain FUR4, hits give low values 1.02 | locus YBR023C, strain chs3, hits give low values 0.996 | locus YBR171W, strain sec66, hits give low values 0.969 | locus YBR229C, strain ROT2, hits give low values 1 | locus YBR231C, strain swc5, hits give low values 0.975 | locus YBR279W, strain paf1, hits give low values 0.999 | locus YCL011C, strain gbp2, hits give low values 1 | locus YCL016C, strain dcc1, hits give low values 1.02 | locus YCL029C, strain bik1, hits give low values 1.04 | locus YCL069W, strain vba3, hits give low values 0.993 | locus YCR088W, strain abp1, hits give low values 0.997 | locus YDL005C, strain med2, hits give low values 0.994 | locus YDL035C, strain GPR1, hits give low values 1.01 | locus YDL040C, strain nat1, hits give low values 0.993 | locus YDL074C, strain BRE1, hits give low values 1.01 | locus YDL101C, strain DUN1, hits give low values 1.01 | locus YDL134C, strain PPH21, hits give low values 1.01 | locus YDL185W, strain tfp1, hits give low values 1.01 | locus YDL192W, strain arf1, hits give low values 1.03 | locus YDR001C, strain nth1, hits give low values 0.99 | locus YDR069C, strain doa4, hits give low values 0.98 | locus YDR101C, strain arx1, hits give low values 1.02 | locus YDR137W, strain rgp1, hits give low values 0.975 | locus YDR150W, strain NUM1, hits give low values 0.999 | locus YDR159W, strain sac3, hits give low values 1 | locus YDR162C, strain NBP2, hits give low values 1.01 | locus YDR195W, strain ref2 0.955 | locus YDR297W, strain sur2, hits give low values 0.991 | locus YDR318W, strain mcm21, hits give low values 1.02 | locus YDR334W, strain swr1, hits give low values 0.993 | locus YDR335W, strain msn5, hits give low values 0.986 | locus YDR388W, hits give low values 1.02 | locus YDR392W, strain spt3, hits give low values 1.03 | locus YDR502C, strain sam2, hits give low values 1.03 | locus YEL003W, strain gim4, hits give low values 0.997 | locus YEL037C, strain rad23, hits give low values 0.992 | locus YEL061C, strain CIN8 (second series), hits give low values 0.986 | locus YEL061C, strain CIN8, hits give low values 1 | locus YER015W, strain faa2, hits give low values 0.999 | locus YER016W, strain bim1, hits give low values 1 | locus YER110C, hits give low values 1.02 | locus YER111C, strain swi4, hits give low values 0.99 | locus YER155C, strain BEM2 (second series), hits give low values 0.977 | locus YER155C, strain BEM2, hits give low values 0.999 | locus YER167W, strain BCK2, hits give low values 1 | locus YFR010W, strain ubp6, hits give low values 0.98 | locus YGL078C, strain dbp3, hits give low values 1.02 | locus YGL086W, strain mad1, hits give low values 1.01 | locus YGL167C, strain pmr1, hits give low values 0.996 | locus YGL173C, strain kem1, hits give low values 0.991 | locus YGL227W, strain vid30, hits give low values 0.984 | locus YGL240W, strain doc1, hits give low values 0.976 | locus YGL248W, strain PDE1, hits give low values 1.01 | locus YGL253W, strain hxk2, hits give low values 0.998 | locus YGR078C, strain PAC10, hits give low values 1.01 | locus YGR135W, strain pre9, hits give low values 1.02 | locus YGR229C, strain SMI1, hits give low values 1.01 | locus YGR252W, strain gcn5, hits give low values 1.02 | locus YHR013C, strain ard1, hits give low values 1 | locus YHR027C, strain rpn1, hits give low values 1.01 | locus YHR030C, strain SLT2, hits give low values 1.01 and 0.967 | locus YHR079C, strain IRE1 (second series), hits give low values 1.02 | locus YHR079C, strain IRE1, hits give low values 0.98 | locus YHR094C, strain hxt1, hits give low values 1.02 | locus YHR129C, strain ARP1, hits give low values 1 | locus YHR142W, strain chs7, hits give low values 1.01 | locus YHR200W, strain rpn10, hits give low values 1.02 | locus YIL066C, strain RNR3, hits give low values 1.01 | locus YIL073C, strain SPO22, hits give low values 1.07 | locus YIL125W, strain kgd1, hits give low values 1.02 | locus YIR030C, strain dcg1, hits give low values 1.03 | locus YJL092W, strain hpr5, hits give low values 0.976 | locus YJL095W, strain BCK1 (second series), hits give low values 0.99 | locus YJL095W, strain BCK1, hits give low values 1.01 and 0.99 | locus YJL115W, strain asf1, hits give low values 0.988 | locus YJL129C, strain trk1, hits give low values 0.955 | locus YJL134W, strain LCB3, hits give low values 1 | locus YJL154C, strain vps35, hits give low values 0.988 | locus YJL164C, strain tpk1, hits give low values 1.02 | locus YJL166W, strain qcr8, hits give low values 0.953 | locus YJL168C, strain set2, hits give low values 1.02 | locus YJL187C, strain SWE1 (second series), hits give low values 1.01 | locus YJL187C, strain SWE1, hits give low values 0.997 | locus YJR043C, strain POL32, hits give low values 1.01 | locus YJR066W, strain TOR1, hits give low values 0.92
